Experimental findings from PubChem BioAssay (NCATS) are described below.

Inconclusive results are not listed. The source made the active and inactive calls. Calls come from the whole dose curve; as a rule, active = well fitted curve in the direction sought with a large enough effect; inconclusive = small, poorly fitted or top-dose-only effect, or another doubt; inactive = no such curve, though single readings can be large; an effect the other way counts as inactive or inconclusive.

A short description of assay [1]: BET inhibitor-based combinations targeting novel dependencies in MECOM-rearranged (r) AML: AML-194 cell line (AID 2202237; note: nearly all actives have a fitted effect of over 40% in size). In a few lines:
(§1)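 A 48 hr incubation preceded viability reading by CellTiter-Glo, with 15 min room-temperature development. Dose series had 11 points; normalization used DMSO and empty wells; AUC was computed and mean-centered per line as Z-AUC.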

Assay [2] in a line: BET inhibitor-based combinations targeting novel dependencies in MECOM-rearranged (r) AML: UCSD-AML1 cell line (AID 2202235). Note: nearly all actives have a fitted effect of over 40% in size. In a few lines: (§2)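 Each compound is tested in an 11-point concentration series against 500 seeded cells/well for 48 hr. The luminescent viability signal is normalized to DMSO and blank wells, then reduced to AUC and a cell-line-centred Z-AUC.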
Assay [3] can be described thus: BET inhibitor-based combinations targeting novel dependencies in MECOM-rearranged (r) AML: MV-4-11 cell line (AID 2202233). Note: nearly all actives have a fitted effect of over 45% in size. In a few lines:
as §2

A short description of assay [4]: BET inhibitor-based combinations targeting novel dependencies in MECOM-rearranged (r) AML: AML-191 cell line (AID 2202236; note: nearly all actives have a fitted effect of over 35% in size). Summed up: as §1
Assay [5] in a line: BET inhibitor-based combinations targeting novel dependencies in MECOM-rearranged (r) AML: HNT-34 cell line (AID 2202234). Note: nearly all actives have a fitted effect of over 35% in size. Summed up: as §2
Potency is the fitted concentration of half-maximal effect.

Take `CC1=C(c2ccc(O)cc2)[C@H](c2ccc(OCCN3CCCCC3)cc2)Oc2cc(O)ccc21`: the Potency result in assay [1] was “inactive”.

Regarding `CCCCCCCCCCCCCC(=O)N[C@H](CO)[C@H](O)c1ccc([N+](=O)[O-])cc1`, the Potency result in assay [2] and in assay [1] was “inactive” throughout.

On to `C[C@@]1(c2ncncc2F)NC(=O)c2cc(-c3cn[nH]c3)ccc21`, for which the values for the Potency in assay [3] and in assay [4] were 14.8 µM (active) and 20.9 µM (active), respectively.

As to `O=C1NC(=O)/C(=C\c2ccc(-c3ccc(F)cc3)o2)S1`, the Potency result in assay [3], in assay [4] and in assay [1] was “inactive” throughout.

On to `CC(=O)N1CCN(c2ccc(NC(=O)Cc3cnc(-c4ccnc(F)c4)c(C)c3)nc2)CC1`, for which the Potency result in assay [5] and in assay [1] was “inactive” throughout.

On to `CCS(=O)(=O)c1ccc2oc(-c3ccc4ccccc4c3)nc2c1`, for which the Potency entry in assay [5] was “inactive”.

With `CCOc1cc(CC(=O)N[C@@H](CC(C)C)c2ccccc2N2CCCCC2)ccc1C(=O)O`, the Potency entry in assay [5], in assay [2] and in assay [4] was “inactive” in each case.

Take `CCOC(=N)c1nc2ccc3ncnc(Nc4cc(F)c(F)cc4Cl)c3c2s1`: the Potency was 16.6 µM (active) in assay [3] and 5.25 µM (active) in assay [4].

On to `O=C(/C=C/c1ccc(Cl)cc1)N1CCC2(CC1)CN(Cc1ccc(Cl)c(Cl)c1)C(=O)O2`, for which the Potency in assay [3] is 20.9 µM (active). Besides, in assay [1], the Potency result is “inactive”.

Regarding `O=C(CCNC(=O)c1ccc(OC(F)(F)F)cc1)N[C@@H]1CCCc2ccccc21`, the Potency entry in assay [2] and in assay [1] was “inactive” throughout.

Turning to `CCc1cnn2c(NCc3ccc[n+]([O-])c3)cc(N3CCCC[C@H]3CCO)nc12`, the Potency in assay [2] is 0.0235 µM (active); in assay [4] it was 0.0263 µM (active); in assay [1], 0.0372 µM (active).

`O=C(NO)C1(CS(=O)(=O)c2ccc(Oc3ccc(Cl)cc3)cc2)CCOCC1`: the Potency in assay [5] was 8.33 µM (active).

Consider `Cc1noc(-c2ccc(-c3ccc(C4(C(=O)O)CC4)cc3)cc2)c1NC(=O)O[C@H](C)c1ccccc1`, for which the Potency entry in assay [2] and in assay [1] was “inactive” each time.
